The panel holds about 83,000 compounds, 20% with a hit somewhere; the sample as a whole holds those more often.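 Single-dose data. Exposure time 48 hours. Values below 10 considered active.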 Values without a mark were called inactive. Calls of active or inactive are those of the source.
Test system: MDA-MB-468 breast
Assay: NCI-60 one-dose screen, 48 h (100 = growth as untreated, 0 = no growth, -100 = all killed)
Conditions: 2.5 µM
Procedure: Growth inhibition of the MDA-MB-468 human Breast tumor cell line is measured as a screen for anti-cancer activity. Cells are grown in 96 well plates and exposed to the test compound for 48 hours. Compounds are tested at a single concentration, which is 10^-5 M for most compounds. The reported endpoint is percent growth (GI% or GIPRCNT), where numbers from 0 - 100% represent growth inhibition, and numbers from -100% - 0 represent cell death. For example, a value of 40 represents 60% growth inhibition. A value of 0 means no net growth occurred over the course of the experiment. A value of -40 indicates 40% of cells at the beginning of the experiment died by the end of the experiment. A value of -100 means all cells are dead at the end of the experiment.
NCI-60 Human Tumor Cell Lines Screen was performed using the standard one-dose NCI protocol, which is described in more detail at https://dtp.cancer.gov/discovery_development/nci-60/default.htm.
Compounds with GIPRCNT values below 10 were considered active. Activity score was based on GIPRCNT using the following formula: […]
Score is 0 for GIPRCNT values of 100 or above, 50 for GIPRCNT values of 0, and 100 for GIPRCNT values of -100.

Structure (SMILES)	growth
CC(=O)O[C@H]1C(=O)[C@@]2(C)[C@H]([C@H](OC(=O)c3ccccc3)[C@]3(O)C[C@H](OC(=O)[C@H](O)[C@@H](NC(=O)c4ccccc4)c4ccccc4)C(C)=C1C3(C)C)[C@]1(OC(C)=O)CO[C@@H]1C[C@@H]2O	-25.5% (active)

Same assay, conditions: 5 µM

Structure (SMILES)	growth
CC(=O)O[C@H]1C(=O)[C@@]2(C)[C@H]([C@H](OC(=O)c3ccccc3)[C@]3(O)C[C@H](OC(=O)[C@H](O)[C@@H](NC(=O)c4ccccc4)c4ccccc4)C(C)=C1C3(C)C)[C@]1(OC(C)=O)CO[C@@H]1C[C@@H]2O	-21.9% (active)

Same assay, conditions: 10 µM

Structure (SMILES)	growth
CC(=O)O[C@H]1C(=O)[C@@]2(C)[C@H]([C@H](OC(=O)c3ccccc3)[C@]3(O)C[C@H](OC(=O)[C@H](O)[C@@H](NC(=O)c4ccccc4)c4ccccc4)C(C)=C1C3(C)C)[C@]1(OC(C)=O)CO[C@@H]1C[C@@H]2O	-19.1% (active)

Same assay, conditions: 10 µM unless noted

Structure (SMILES)	growth
COc1cccc(NC(=O)Nc2ccc(Nc3ncnc4sc5c(c34)CCN(C(=O)CCl)C5)cc2)c1	117%
CC(C)CCC[C@@H](C)[C@H]1CC[C@H]2[C@@H](Nc3ccc(O)cc3)CCC[C@]12C	-13.8% (active)
COc1ccc(N2CCN(c3nc(-c4ccccc4)c(C#N)c(=O)[nH]3)CC2)cc1	97.9%
Cc1ccc(/C=C(\C#N)n2nnc3cc(Cl)c(Cl)cc32)cc1	22.3%
O=C1/C(=C\c2cccn2Cc2ccccc2)c2ccccc2N1c1c(Cl)cccc1Cl	-77.5% (active)
CCOC(=O)CCC(=O)O[C@H]1[C@H](O[C@@H]2[C@@H](C)[C@H](O[C@H]3C[C@@](C)(OC)[C@@H](O)[C@H](C)O3)[C@@H](C)C(=O)O[C@H](CC)[C@@](C)(O)[C@H](O)[C@@H](C)C(=O)[C@H](C)C[C@@]2(C)O)O[C@H](C)C[C@@H]1N(C)C	109%
O=C(CSc1nnc(-c2cnccn2)n1-c1ccccc1)c1ccc(Cl)cc1	97.6%
CNC1(C#N)CCN(Cc2ccccc2)CC1	85.6%
CC(Oc1ccc(C(=O)NS(=O)(=O)C(C)(C)C)cc1C(F)(F)F)c1ccc(Oc2ccccc2)cn1 (stereo not given)	71.8%
O=C1c2ccccc2C23C(=C(c4cncnc4)c4ccccc42)CCCN13 (stereo not given)	93.3%
COC(=O)CCC(=O)c1ccccc1	115%
O=C(Nc1ccc(-n2ccc3c(NC(=O)c4ccccc4)nccc32)cc1)Nc1cccc(C(F)(F)F)c1	15.5%
Cc1ccc(S(=O)(=O)Nc2ccc(-c3cc(-c4cccc(F)c4)c(C#N)c(N)n3)cc2)cc1	-14.9% (active)
CC1C(=O)CCCC1=O	122%
COc1cc(NCCCCCN=C(N)NC(N)=NC(C)C)c2ncccc2c1	-63.5% (active)
COc1ccc(/C=C2/SC(=S)NC2=O)c(OC)c1OC	65.4%
CC[C@@]1(O)C(=O)OCc2c1cc1n(c2=O)Cc2cc3c(CN(C)C)c(O)ccc3nc2-1	-58.2% (active)
CCN1CCC[C@H]1c1cc(O)c2c(c1OC)C[C@H]1C[C@H]3[C@H](N)C(=O)C(C(N)=O)=C(O)[C@@]3(O)C(=O)C1=C2O	-18.7% (active)
NC(=O)NCCO	102%

Structure (SMILES)	growth
O=C(O)CSCSCC(=O)O	91.2%
CC(C)=CCC/C(C)=C/CC/C(C)=C/CSC[C@H](NC(=O)CCCCCN1CCN(C)CC1)C(=O)NC1CCCCCC1	48.2%
COc1cc(C2CC(c3ccc4c(c3)OCO4)=NN2c2ccccc2)cc(OC)c1OC (stereo not given)	75.7%
O=C1NC(=O)/C(=C\c2ccccc2)C2=C1CCCC2	95.3%
CCCCNCC(O)c1cc(-c2ccc(C(F)(F)F)cc2)nc(-c2ccc(C(F)(F)F)cc2)c1 (stereo not given)	-87.9% (active)
O=CNc1ccc2c(c1)Cc1cc([N+](=O)[O-])ccc1-2	-29.6% (active)
CCOC(=O)c1c(C)oc2ncnc(Nc3ccc(C(=O)NCCc4ccccc4)cc3)c12	90.7%
CN(C)c1ccc(/C=N/Nc2nnc3n2N=C(c2ccc(Cl)cc2)CS3)cc1	104%
COc1cc(O)c2c(c1)[C@H]1O[C@@H]1C[C@H](O)[C@H](O)C(=O)/C=C\C[C@H](C)OC2=O	-1.54% (active)
C=C(C)[C@@H]1CCC[C@]2(C(=O)N3CCN(C)CC3)CC[C@]3(C)[C@@H](CC[C@@H]4[C@@]5(C)CC/C(=N\NC(=O)c6ccncc6)C(C)(C)[C@@H]5CC[C@]43C)[C@@H]12	113%
O=C1c2[nH]cc(CN[C@@H]3CCCN3)c2C(=O)c2c1c(O)c1ccccc1c2O	-92.4% (active)
Cc1ccc2nc(-c3ccc(C(=O)NNC(=S)Nc4ccccc4)cc3)[nH]c2c1	98.6%
Cc1cc2cc3c(=O)[nH]c(=O)cc-3n(CC(O)C(O)C(O)CO)c2cc1C (stereo not given)	122%
CSc1nc(=O)n(Cc2ccc(Cl)cc2)c(=O)[nH]1	121%
CC(=O)c1nn(-c2ccc(C)cc2)cc1C(=O)c1cc2c(ccc3ccccc32)oc1=O	118%
Cc1c(C(=O)NCCC(=O)NO)sc2ncnc(Nc3ccc(F)c(Cl)c3)c12	103%
CCCCCCCCCCCCCCCCCCNC(=O)[C@H]1CSC(c2ccc(OC)c(F)c2)N1 (stereo not given in full)	76.9%
COc1ccc2nc(-c3ccc(-n4cncc4-c4ccc(OC)c(N)c4)cc3)sc2c1	114%
